pPAFAH inh = pPAFAH (human) enzyme inhibition; recombinant pPAFAH, FP-rhodamine probe fluorescence polarization; inhibition, % at 3.39 µM; actives 1.5% (n = 330,000); AID 463082;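 active = inhibition above the mean inhibition across the screen plus 3 SD, cut at about 25% in these data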;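 note: inhibitors block binding of the rhodamine activity-based probe so polarization drops; 0% = enzyme with DMSO and 100% = wells lacking pPAFAH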
Target sequence (Q13093 whole entry, looked up): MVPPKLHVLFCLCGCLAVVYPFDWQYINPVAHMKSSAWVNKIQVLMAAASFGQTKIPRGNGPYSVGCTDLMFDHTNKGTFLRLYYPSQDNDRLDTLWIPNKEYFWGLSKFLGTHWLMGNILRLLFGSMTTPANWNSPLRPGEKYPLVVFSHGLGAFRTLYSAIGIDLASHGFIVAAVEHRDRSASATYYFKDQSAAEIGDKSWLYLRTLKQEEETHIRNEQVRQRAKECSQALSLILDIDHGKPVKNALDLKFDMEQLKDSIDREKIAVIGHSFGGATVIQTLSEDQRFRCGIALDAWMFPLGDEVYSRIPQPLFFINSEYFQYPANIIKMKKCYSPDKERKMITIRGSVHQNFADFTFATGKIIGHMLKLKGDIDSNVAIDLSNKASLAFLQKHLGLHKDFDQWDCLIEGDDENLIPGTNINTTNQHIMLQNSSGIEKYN
PAFAH2 inh = inhibitors of human PAFAH2; Q99487; AID 492956; actives 0.99% (n = 340,000); inhibition, % at 3.39 µM; recombinant PAFAH2, FP-rhodamine activity probe, fluorescence polarization;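 active = inhibition above the mean over all tested compounds plus 3 SD, cut at about 30% in these data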;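 note: inhibitors block probe labeling of enzyme so polarization drops; 0% = enzyme with DMSO and 100% = wells lacking PAFAH2 protein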
PME-1 inh = PME-1 (human) inhibition; Q9Y570; inhibition, % at 5.9 µM; recombinant PME-1, FP-Rh probe fluorescence polarization; actives 0.53% (n = 320,000);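 active = inhibition above the campaign mean of all compounds plus 3 SD, cut at about 26% in these data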;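 note: competitive labeling of PME-1 active site by serine hydrolase directed probe; 0% = PME-1 with DMSO and 100% = wells lacking PME-1 enzyme; inhibitors block probe labeling so polarization falls and inhibition rises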
Fam108B inh = blocks mouse Fam108B hydrolase in RBBP9 counter-screen; actives 0.33% (n = 300,000); inhibition, % at 9.51 µM; recombinant Fam108B, FP-Rh probe fluorescence polarization; AID 1947;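 active = inhibition above the screen mean inhibition plus 3 SD, computed separately per campaign, cut at about 18% in these data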;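 note: inhibitors lower polarization as less probe binds the enzyme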
PAFAH1B2 inh = PAFAH1B2 (human) inhibition. recombinant PAFAH1B2, FP-rhodamine activity probe, fluorescence polarization. P68402. actives 1.2% (n = 340,000). inhibition, % at 3.39 µM;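 active = inhibition above the mean of all tested compounds plus 3 SD, cut at about 24% in these data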;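 note: 0% = enzyme with DMSO and 100% = wells lacking PAFAH1B2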
PAFAH1B3 inh = inhibitors of human PAFAH1B3 | actives 0.28% (n = 340,000) | recombinant PAFAH1B3, FP-rhodamine probe, fluorescence polarization | inhibition, % at 3.39 µM | Q15102;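 active = inhibition above the screen-wide average of all tested compounds plus 3 SD, cut at about 25% in these data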;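 note: 0% = enzyme with DMSO only and 100% = wells lacking PAFAH1B3 protein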
Target sequence (Q15102 whole entry, looked up): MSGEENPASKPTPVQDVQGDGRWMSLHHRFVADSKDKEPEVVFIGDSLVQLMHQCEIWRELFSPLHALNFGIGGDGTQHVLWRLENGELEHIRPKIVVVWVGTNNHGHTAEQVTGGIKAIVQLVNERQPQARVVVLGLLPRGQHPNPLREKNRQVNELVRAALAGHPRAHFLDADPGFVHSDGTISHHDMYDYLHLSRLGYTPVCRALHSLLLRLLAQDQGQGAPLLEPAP
PAFAH2 FP conf = confirmation of human PAFAH2 inhibitors; recombinant PAFAH2, FP-rhodamine activity probe, fluorescence polarization; shares compounds with PAFAH2 inh; inhibition, % at 3.39 µM; AID 493030; actives 65% (n = 2,300);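 active = mean inhibition over three repeats above a set limit taken from the earlier primary screen, cut at about 30% in these data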;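 note: inhibitor blocks binding of rhodamine activity probe so polarization falls; 0% = enzyme with DMSO and 100% = wells lacking PAFAH2 protein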
The depositor's hits bear a star; x = no result shown. Rows were chosen to be rich in hits. Some 2.9% of all compounds tested hit in one or more screens of this group.

SMILES	pPAFAH inh	PAFAH2 inh	PME-1 inh	Fam108B inh	PAFAH1B2 inh	PAFAH1B3 inh	PAFAH2 FP conf
Cc1ccc(C)c(SCC(=O)NCc2ccco2)c1	-3.9	-0.5	10.8	-3.2	7.2	2.6	x
O=C(CSc1cccc[n+]1[O-])C12CC3CC(CC(C3)C1)C2	7.1	48.1*	-0.1	-4.5	5.8	3.5	45.7*
CC(C)c1ccc(NC(=O)COC(=O)CC2CCCC2)cc1	18.4	53.5*	x	x	4.4	7.6	26.7
O=C1c2c(Cl)c(Cl)c(Cl)c(Cl)c2C(=O)N1c1nccs1	x	-15.0	x	x	9.0	11.1	x
O=C(c1cc2c(s1)CCCC2)n1cccn1	21.1	63.2*	6.0	-4.8	1.4	-0.5	55.1*
COc1ccccc1NC(=O)COC(=O)/C=C/c1cccs1	-4.4	31.1*	x	x	4.2	8.5	22.6
COc1ccc(-c2nnc3sc(-c4ccco4)nn23)cc1OC	3.8	8.8	-6.2	3.5	6.7	5.3	x
O=C(COC(=O)c1ccccc1OCc1ccc(Cl)cc1)NC1CC1	8.1	27.9	-2.8	-1.8	-3.8	5.6	x
O=C(COC(=O)C1C2CC3OC(=O)C1C3C2)Nc1ccc(Cl)cc1 (stereo unspecified)	7.7	83.6*	-2.3	-3.0	-0.1	2.4	73.7*
COC(=O)c1ccc(COC(=O)CNS(=O)(=O)c2ccccc2)cc1	2.0	6.6	4.6	-1.6	-0.4	11.5	x
Cc1ccc(CN(c2ccc(C(=O)NCC3CCCO3)cc2)S(C)(=O)=O)cc1 (stereo unspecified)	1.0	1.7	5.5	4.0	2.9	1.4	x
O=C(COC(=O)c1cc[n+]([O-])cc1)Nc1cccc(Br)c1	x	-2.6	x	x	-3.9	2.4	x
Nc1cc(C(=O)OCC(=O)NCc2ccco2)ccc1Cl	16.5	36.4*	3.8	0.2	1.2	-0.4	30.3*
COc1ccc(NC(=O)c2ccc(NC(=O)CN3CCC(C(N)=O)CC3)cc2)cc1	2.7	1.9	x	x	-2.0	-0.2	x
CC(=O)c1ccc2c3c(cc(C)c2c1)CCCC3	x	1.8	x	x	2.9	-0.5	x
CCOc1ccc(C(=O)OCC(=O)NCc2ccco2)cc1OCC	9.6	74.3*	-3.3	1.3	7.8	4.1	46.0*
COc1ccc(NC(=O)COC(=O)c2ccc3c(c2)OCCO3)cc1OC	3.6	14.2	-3.8	x	-2.2	3.4	x
CC(=O)C1=C(O)C(=O)N(Cc2ccccc2)C1c1ccc([N+](=O)[O-])cc1 (stereo unspecified)	-2.9	6.6	-2.2	3.2	11.8	2.1	x
COc1cccc(/C=C/C(=O)OCC(=O)c2ccccc2)c1OC	8.8	57.6*	x	x	6.8	10.7	33.5*
Cc1ccc(C(=O)OCC(=O)Nc2ccc3c(c2)OCO3)o1	5.9	62.0*	-1.4	1.4	3.9	7.8	60.1*
CN(C(=O)COC(=O)c1ccc(NS(=O)(=O)c2cccs2)cc1)C1CCCCC1	21.7	69.9*	-3.9	-0.5	0.2	11.8	72.1*
CN=c1scc(C)n1/N=C/c1cc(Br)c(O)c(OC)c1	6.5	2.8	3.8	1.2	-0.7	11.7	x
COc1ccc(C(=O)O/N=C(\N)c2ccccc2)cc1OC	1.4	14.3	-3.9	-0.2	5.0	7.4	x
CC(=O)Nc1ccc(C(=O)OCC(=O)N(C)C2CCCCC2)cc1	-6.9	31.8*	5.8	1.9	2.5	-0.7	27.4
Cc1cc(Br)ccc1NC(=S)N1CCOCC1	-0.2	-0.6	4.0	2.3	2.1	7.1	x
SMILES	pPAFAH inh	PAFAH2 inh	PME-1 inh	Fam108B inh	PAFAH1B2 inh	PAFAH1B3 inh	PAFAH2 FP conf
CC(C)(C)c1nc2c(Br)cc(Br)cc2c(=O)o1	-5.6	3.9	5.9	-8.6	-1.9	13.7	x
COc1ccc(OCC(=O)Nc2cc(-c3nn(C)c(=O)c4ccccc34)ccc2N2CCOCC2)cc1	-2.8	-2.6	1.2	1.3	2.3	3.5	x
O=C(COC(=O)CC1CCCC1)Nc1cc2c(cc1Cl)C(=O)c1ccccc1C2=O	12.9	10.1	0.3	2.6	2.1	-2.8	x
Cc1cc(C(=O)OCC(=O)NC2CCCC(C)C2C)c(C)o1 (stereo unspecified)	11.9	81.6*	x	x	4.9	4.9	66.7*
Cc1ccc(C(=O)N2CCCC(CCC(=O)N3CCN(c4ccccn4)CC3)C2)cn1 (stereo unspecified)	6.8	4.4	5.8	-1.1	7.7	15.4	x
CC1CCc2sc(C(=O)OCC(=O)NC(N)=O)cc2C1 (stereo unspecified)	2.2	2.6	-2.2	0.1	-2.6	-3.4	x
CCc1ccccc1SCc1noc(C(=O)NCC2CCCO2)c1C(=O)O (stereo unspecified)	0.5	40.4*	-1.6	3.8	16.0	6.2	26.4
O=C(/C=C/c1ccccc1)OCN1C(=O)c2ccccc2C1=O	9.9	32.9*	-1.1	-1.2	-0.8	3.0	9.7
COC(=O)c1cc(C(=O)c2cc(Br)ccc2O)coc1=N	1.1	30.9*	-3.1	-0.8	1.8	0.0	5.3
CCOc1ccccc1C(=O)OCC(=O)Nc1cccc(S(=O)(=O)N2CCCC2)c1	4.3	72.7*	x	x	8.9	10.4	51.9*
CC1CC1C(=O)OCC(=O)Nc1cccc(Br)c1 (stereo unspecified)	x	88.2*	x	x	3.0	1.3	85.1*
Cc1nn(-c2ccc(C(=O)NCC(c3ccco3)N3CCCC3)cc2)c(C)c1Cl (stereo unspecified)	-0.1	-2.3	-3.4	x	-3.8	0.3	x
Cc1ccc(/C=C2/SC(=S)N(CCCC(=O)Nc3cc([N+](=O)[O-])ccc3O)C2=O)cc1	7.6	32.4*	2.7	-6.8	4.1	8.9	15.7
COc1ccc(N(C)C(=O)c2cc3c(s2)-c2ccc(Cl)cc2S(=O)(=O)C3)c(OC)c1	-3.1	2.5	3.8	-7.8	-2.8	3.4	x
O=C(COC(=O)c1ccco1)Nc1ccc2c(c1)OCO2	7.0	62.8*	1.7	-0.4	5.9	5.5	66.2*
CC(C)Cc1csc(NC(=O)c2ccc(F)cc2)c1C(=O)O	9.0	36.6*	-0.5	-2.8	2.9	2.8	21.1
CCC(CO)Oc1cc(NC(=O)Cc2ccccc2F)c2ncn(C(C)C)c2c1 (stereo unspecified)	18.7	40.4*	x	x	6.3	8.5	20.1
CC(C)C(=O)N(c1cc2sc(=O)oc2c2ccccc12)S(=O)(=O)c1cccs1	13.5	32.2*	-0.9	5.8	3.3	9.5	26.1
COc1cc(/C=C/C(=O)OCC(=O)NCc2ccco2)ccc1OC(F)F	7.5	39.4*	5.9	2.3	5.3	6.6	28.0
